Seven compounds from PubChem BioAssay (NCATS) can be followed below.

Records with an inconclusive call do not appear. The source made the active and inactive calls. Unless noted, calls follow the shape of the dose curve; as a rule, active = well fitted curve in the direction sought with a large enough effect; inconclusive = small, poorly fitted or top-dose-only effect, or another doubt; inactive = no such curve, though single readings can be large; an effect the other way counts as inactive or inconclusive.

A short description of assay [1]: qHTS Assay for Identifying Gametocytocidal Compounds (AID 743244).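 Also: % is scaled to controls: 0 for no effect and ±100 for the full control effect; actives lower the fluorescent signal which means gametocytes are killed.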 Conditions: P. falciparum 3D7 stage III-V gametocytes, alamarBlue, 72 h; max response: stronger effect = lower value. The essentials:
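P. falciparum 3D7 stage III–V gametocytes (20,000 cells/well) were exposed to compounds for 72 h at 37 °C, 5% CO2. AlamarBlue was then added for 24 h; decreased resorufin fluorescence (Ex 525/Em 598 nm) indicated loss of viability.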
Background: Quantitative high-throughput screening tests each substance at several concentrations.

Another assay relates to KB-3-1. Kind of assay: Cytotoxic Profiling of Annotated Libraries Using Quantitative High-Throughput Screening (AID 1296008). Also: nearly all actives have a fitted effect of over 60% in size. Also: potency is read from the fitted curve at half-maximal effect. As to max response: % is scaled to controls: 0 for no effect and ±100 for the full control effect. The conditions noted are these: Five cell lines viability, CellTiter-Glo ATP luminescence, 48-72 h; max response: stronger effect = lower value. The essentials:
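Cytotoxicity was measured as CellTiter-Glo ATP luminescence, read after 10 min at room temperature. Compound treatment of the cells lasted 48 or 72 hr at 37 degrees Celsius in a qHTS format.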
Background: ATP-based viability assays read luminescence as a measure of living cells.

A further assay deals with astro. Kind of assay: Drug repurposing screens with cells derived from glioblastoma tumor samples (AID 1345199). Also: nearly all actives have a fitted effect of over 40% in size. Also: potency is read from the fitted curve at half-maximal effect. The conditions noted are these: viability, ATP luminescence, 48 h; series mostly up to 45.9 µM. The essentials:
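Primary testing used CD133+ neurospheres from four GBM patients, seven concentrations, 48 h exposure and ATP-based viability; confirmation added three slower-growing patient lines.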

A short description of assay [2]: P-glycoprotein substrates identified in KB-8-5-11 adenocarcinoma cell line, qHTS therapeutic library screen (AID 1346987). Also: nearly all actives have a fitted effect of over 65% in size. Also: potency is read from the fitted curve at half-maximal effect. In outline:
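In this qHTS, P-gp-rich KB-8-5-11 cells received library compounds across a concentration range. Viability was quantified by luminescence after 72 h at 37 degree C.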

A short description of assay [3]: Primary qHTS for Huh7 cytotoxicity: counterscreen for inhibitors of MERS-S pseudotyped particle cell entry (AID 1479147; calls by dose curve). Conditions: outcome: dose series up to 57.1 µM unless noted.
A short description of assay [4]: Primary qHTS for inhibitors of MERS-S pseudo-typed particle cell entry (AID 1479149; calls by dose curve; also: nearly all actives have a fitted effect of over 60% in size).
Assay [5] in a line: Primary qHTS for Vero E6 cytotoxicity: counterscreen for inhibitors of SARS-S pseudo-typed particle cell entry (AID 1479150; calls by dose curve). The conditions noted are these: outcome: dose series up to 57.1 µM unless noted.
The nature of assay [6]: Cytotoxicity counterscreen for inhibitors of SARS-CoV-2 cell entry (AID 1645845; calls by dose curve; also: nearly all actives have a fitted effect of over 50% in size). The essentials:
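ATP-content luminescence (ATPLite 1step, 15 min RT) read after 48 h compound exposure of Expi293F cells stably expressing human ACE2; normalized to cells-only wells and media-only wells.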
On the technique in general: A counterscreen serves to expose hits that act by an unwanted route or on another target.

The nature of assay [7]: Primary qHTS to identify inhibitors of SARS-CoV-2 cell entry (AID 1645846; calls by dose curve; also: nearly all actives have a fitted effect of over 45% in size). The conditions noted are these: activity change, negative = inhibition: at 57.1 µM (top of the series) unless noted. The essentials:
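Luminescence readout (Bright-Glo luciferase) 48 h after pseudoparticle addition. HEK293-ACE2 cells, 1500/well; compound pre-incubation 1 h; Normalized to spike PP and bald PP.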

Assay [8] addresses Glutathione peroxidase 1 (Homo sapiens) (UniProt P07203). The assay is described as follows: Primary qHTS Assay for Inhibitors of Recombinant Selenoprotein Glutathione Peroxidase 1 (GPX1) (AID 1845191). Also: nearly all actives have a fitted effect of over 65% in size. The essentials: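 NADPH consumption tracked by fluorescence at 340/450 nm between t=0 and t=15 min, room temperature. Final mix: 10 nM GPX1, 100 nM glutathione reductase, 1 mM GSH, 0.5 mM NADPH, 0.5 mM cumene hydroperoxide, 0.01% BSA; 30 min compound–enzyme preincubation.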

The target in assay [9] is Phospholipid hydroperoxide glutathione peroxidase GPX4 (Homo sapiens) (UniProt P36969). The assay is described as follows: Primary qHTS Assay for Inhibitors of Recombinant Selenoprotein Glutathione Peroxidase 4 (GPX4) (AID 1845192). Also: nearly all actives have a fitted effect of over 65% in size. The essentials: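 NADPH consumption followed by fluorescence at 340/450 nm, t=0 and after 15 min at room temperature. Reaction started with cumene hydroperoxide (0.5 mM final) after 30 min compound–GPX4 preincubation; final 200 nM GPX4, 100 nM GR, 1 mM GSH, 0.5 mM NADPH.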

In the next assay the target is Furin (Homo sapiens) (UniProt P09958). Kind of assay: Furin counterscreen qHTS for Zika virus inhibitors (AID 1347149).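 Also: purified recombinant full-length human furin enzyme at 5 nM; fluorescence gain from furin cutting a BOC-RVRR-AMC peptide substrate over 15 min; top concentration of the series differs between compounds; plate controls were no-inhibitor control for no effect and no-enzyme control for full effect; nearly all actives have a fitted effect of over 70% in size.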 The essentials:
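Counterscreen measures cleavage of 2 microM BOC-RVRR-AMC, below its ~15 microM Km, by 5 nM full-length human furin at pH 7.0 after a 15-min compound preincubation. Inhibition derives from the 15-min fluorescence increase at 37C.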

Assay [10] has as its system Zika virus NS2B-NS3 protease (unlinked). The assay is described as follows: Optimization of GU AMC qHTS for Zika virus inhibitors: Unlinked NS2B-NS3 protease assay (AID 1347151).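 Also: 0% = no-inhibitor control and -100% = no-enzyme control; nearly all actives have a fitted effect of over 80% in size.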 The essentials:
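Noncovalent complex of NS2B hydrophilic domain and NS3 protease domain, 25 nM final, in 10 mM Tris-HCl pH 8.0, 0.01% Tween 20. AMC fluorescence change over 15 min at room temperature was fitted to a 4-parameter Hill equation.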

Assay [11] can be described thus: Vero cells viability qHTS for Zika virus inhibitors (AID 1347167). Also: % is scaled to controls: 0 for no effect and ±100 for the full control effect. In outline: (§1)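 Luminescent ATP readout (CellTiter Glo) after 30 min at 37 degrees C gives viability; cells in DMEM + 4% FBS were treated 24 to 48 hours with compound, following overnight attachment.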
A short description of assay [12]: HepG2 cells viability qHTS for Zika virus inhibitors (AID 1347168). Also: % is scaled to controls: 0 for no effect and ±100 for the full control effect. In outline:
as §1

Assay [13] is described as follows: Tertiary RLuc qRT-PCR qHTS assay for Zika virus inhibitors (AID 1347169). Also: potency is read from the fitted curve at half-maximal effect; nearly all actives have a fitted effect of over 55% in size. In outline:
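Vero cells (1,000 per well) plated overnight at 37 degrees C, treated with compound in DMSO, then infected with recombinant ZIKV-RLuc (Cambodian) at MOI 1-2 for 48-72 hrs. Live-cell Renilla luciferase substrate added; luminescence read after 1-1.5 hrs.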

The target in assay [14] is Cytochrome P450 2D6 (Homo sapiens) (UniProt P10635). The assay is described as follows: Cytochrome P450 family 2 subfamily D member 6 (CYP2D6) small molecule antagonists: luciferase biochemical (cell-free) qHTS assay (AID 1645840; active = well fitted curve in the direction sought with a large enough effect in the repeat runs; an effect the other way counts as inactive or inconclusive; also: % is scaled to controls: 0 for no effect and ±100 for the full control effect; nearly all actives have a fitted effect of over 55% in size). The essentials:
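P450-Glo CYP2D6 system: proluciferin substrate converted by enzyme to luciferin, read by luminescence proportional to activity. Enzyme-substrate mix with compound 10 min at room temperature, then NADPH regeneration 1 h before detection reagent.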

For assay [15], the target named is Cytochrome P450 3A4 (Homo sapiens) (UniProt P08684). Kind of assay: Cytochrome P450 family 3 subfamily A member 4 (CYP3A4) small molecule antagonists: luciferase qHTS assay (AID 1645841; active = well fitted curve in the direction sought with a large enough effect in the repeat runs; an effect the other way counts as inactive or inconclusive; also: nearly all actives have a fitted effect of over 45% in size). The essentials:
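Luminescent CYP3A4 activity readout: compounds plus enzyme-substrate mix 10 min at room temperature, reaction started with NADPH regenerating system for 1 h, stopped with detection reagent, read after 20 min. Ketoconazole served as control.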

Assay [16] has as its target Cytochrome P450 2C9 (Homo sapiens) (UniProt P11712). Kind of assay: Cytochrome P450 family 2 subfamily C member 9 (CYP2C9) small molecule antagonists: luciferase biochemical (cell-free) qHTS assay (AID 1645842; active = well fitted curve in the direction sought with a large enough effect in the repeat runs; an effect the other way counts as inactive or inconclusive; also: % is scaled to controls: 0 for no effect and ±100 for the full control effect; nearly all actives have a fitted effect of over 55% in size). In outline:
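P450-Glo CYP2C9 system: proluciferin substrate with enzyme in mix containing 0.4% BSA, 10 min at room temperature, then NADPH regeneration solution added and incubated 1 h at 37C. Detection reagent stopped reaction; luminescence read after 20 min as RLU.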

Assay [17] has as its target Luciferin 4-monooxygenase (Photinus pyralis) (UniProt P08659). Kind of assay: Biochemical firefly luciferase enzyme assay for NPC (AID 624030).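 Also: purified P. pyralis luciferase at 10 nM with luciferin and ATP substrate; 0% = DMSO and -100% = full luciferase inhibition by PTC124 control; nearly all actives have a fitted effect of over 70% in size.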 The essentials:
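Direct inhibition of firefly luciferase enzyme (10 nM final, 50 mM Tris Acetate) assessed by luminescence within 5 minutes. Percent activity scaled between DMSO and PTC124 positive control, with concentration-effect curves classified by fit quality and response.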

Sequence of Luciferin 4-monooxygenase (Photinus pyralis) (P08659 whole entry, looked up): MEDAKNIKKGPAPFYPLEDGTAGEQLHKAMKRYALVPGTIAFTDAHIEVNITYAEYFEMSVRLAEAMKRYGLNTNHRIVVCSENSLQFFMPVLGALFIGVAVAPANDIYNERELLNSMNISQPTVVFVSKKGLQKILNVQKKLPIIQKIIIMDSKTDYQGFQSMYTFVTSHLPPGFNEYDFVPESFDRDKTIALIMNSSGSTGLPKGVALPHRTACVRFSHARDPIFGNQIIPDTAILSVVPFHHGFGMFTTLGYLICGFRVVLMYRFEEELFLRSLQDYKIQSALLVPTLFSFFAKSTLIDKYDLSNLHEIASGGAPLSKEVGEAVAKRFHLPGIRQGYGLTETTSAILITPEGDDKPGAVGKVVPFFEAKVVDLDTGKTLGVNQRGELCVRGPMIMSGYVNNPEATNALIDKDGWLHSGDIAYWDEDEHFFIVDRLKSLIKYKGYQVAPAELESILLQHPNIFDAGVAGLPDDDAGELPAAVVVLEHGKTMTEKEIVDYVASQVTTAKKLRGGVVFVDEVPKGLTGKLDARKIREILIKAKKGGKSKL
Sequence of Glutathione peroxidase 1 (Homo sapiens) (P07203 whole entry, looked up): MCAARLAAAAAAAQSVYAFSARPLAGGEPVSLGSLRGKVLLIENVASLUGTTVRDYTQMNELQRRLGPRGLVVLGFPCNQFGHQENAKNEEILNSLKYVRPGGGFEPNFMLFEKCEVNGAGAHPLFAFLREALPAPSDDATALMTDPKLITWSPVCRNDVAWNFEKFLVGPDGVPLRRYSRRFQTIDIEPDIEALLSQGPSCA
Sequence of Phospholipid hydroperoxide glutathione peroxidase GPX4 (Homo sapiens) (P36969 whole entry, looked up): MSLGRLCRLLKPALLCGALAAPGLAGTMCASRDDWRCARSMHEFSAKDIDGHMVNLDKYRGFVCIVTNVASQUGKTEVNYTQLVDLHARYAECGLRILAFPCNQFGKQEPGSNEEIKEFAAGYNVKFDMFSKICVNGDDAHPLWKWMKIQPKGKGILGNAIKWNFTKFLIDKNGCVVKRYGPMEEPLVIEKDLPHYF
Sequence of Cytochrome P450 3A4 (Homo sapiens) (P08684 whole entry, looked up): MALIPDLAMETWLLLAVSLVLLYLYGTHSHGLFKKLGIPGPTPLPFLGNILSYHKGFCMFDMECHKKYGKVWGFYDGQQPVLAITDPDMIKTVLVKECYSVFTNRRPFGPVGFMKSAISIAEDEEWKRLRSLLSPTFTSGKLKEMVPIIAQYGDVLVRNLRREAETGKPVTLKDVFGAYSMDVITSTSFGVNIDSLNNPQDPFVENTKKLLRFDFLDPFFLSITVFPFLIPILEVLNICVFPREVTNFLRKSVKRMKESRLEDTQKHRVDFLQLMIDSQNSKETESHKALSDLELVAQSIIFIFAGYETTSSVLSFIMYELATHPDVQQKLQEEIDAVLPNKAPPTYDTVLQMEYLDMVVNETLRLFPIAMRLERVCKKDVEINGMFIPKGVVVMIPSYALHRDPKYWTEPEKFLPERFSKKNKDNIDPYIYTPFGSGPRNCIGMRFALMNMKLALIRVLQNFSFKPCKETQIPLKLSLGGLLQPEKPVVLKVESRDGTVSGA
Sequence of Furin (Homo sapiens) (P09958 whole entry, looked up): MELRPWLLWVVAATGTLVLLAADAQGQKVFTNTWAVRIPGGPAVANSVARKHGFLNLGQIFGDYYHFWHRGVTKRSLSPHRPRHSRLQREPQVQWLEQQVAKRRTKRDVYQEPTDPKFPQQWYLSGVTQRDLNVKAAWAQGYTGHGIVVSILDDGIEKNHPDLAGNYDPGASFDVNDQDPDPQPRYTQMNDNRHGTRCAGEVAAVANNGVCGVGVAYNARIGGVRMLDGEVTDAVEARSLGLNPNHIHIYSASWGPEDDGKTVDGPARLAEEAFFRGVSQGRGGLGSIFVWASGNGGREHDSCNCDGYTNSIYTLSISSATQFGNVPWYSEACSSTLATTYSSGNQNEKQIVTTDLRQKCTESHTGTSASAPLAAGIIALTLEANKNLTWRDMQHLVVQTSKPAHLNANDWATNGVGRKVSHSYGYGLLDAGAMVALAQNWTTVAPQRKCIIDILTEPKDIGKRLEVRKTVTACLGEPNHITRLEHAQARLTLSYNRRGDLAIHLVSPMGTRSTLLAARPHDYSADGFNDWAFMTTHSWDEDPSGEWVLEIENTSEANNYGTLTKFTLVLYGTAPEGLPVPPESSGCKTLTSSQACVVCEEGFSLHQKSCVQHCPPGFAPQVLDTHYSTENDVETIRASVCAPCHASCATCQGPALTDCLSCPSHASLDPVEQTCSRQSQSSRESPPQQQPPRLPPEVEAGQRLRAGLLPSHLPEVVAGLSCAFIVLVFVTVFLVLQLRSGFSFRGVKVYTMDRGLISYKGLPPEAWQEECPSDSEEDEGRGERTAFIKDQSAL
Sequence of Cytochrome P450 2C9 (Homo sapiens) (P11712 whole entry, looked up): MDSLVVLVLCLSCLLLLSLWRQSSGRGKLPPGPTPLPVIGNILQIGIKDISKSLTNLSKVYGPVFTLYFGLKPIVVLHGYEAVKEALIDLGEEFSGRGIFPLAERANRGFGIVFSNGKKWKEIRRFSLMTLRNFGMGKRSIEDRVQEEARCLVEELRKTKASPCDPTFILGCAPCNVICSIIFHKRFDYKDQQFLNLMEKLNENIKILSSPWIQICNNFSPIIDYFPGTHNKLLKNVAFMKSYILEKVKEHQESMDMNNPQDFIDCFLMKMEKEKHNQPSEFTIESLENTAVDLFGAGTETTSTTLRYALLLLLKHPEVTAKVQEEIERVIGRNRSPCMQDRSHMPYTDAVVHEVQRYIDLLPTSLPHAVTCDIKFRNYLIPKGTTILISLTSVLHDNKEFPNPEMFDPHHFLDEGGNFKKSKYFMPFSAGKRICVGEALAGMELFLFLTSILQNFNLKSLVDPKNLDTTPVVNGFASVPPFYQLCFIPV
Sequence of Cytochrome P450 2D6 (Homo sapiens) (P10635 whole entry, looked up): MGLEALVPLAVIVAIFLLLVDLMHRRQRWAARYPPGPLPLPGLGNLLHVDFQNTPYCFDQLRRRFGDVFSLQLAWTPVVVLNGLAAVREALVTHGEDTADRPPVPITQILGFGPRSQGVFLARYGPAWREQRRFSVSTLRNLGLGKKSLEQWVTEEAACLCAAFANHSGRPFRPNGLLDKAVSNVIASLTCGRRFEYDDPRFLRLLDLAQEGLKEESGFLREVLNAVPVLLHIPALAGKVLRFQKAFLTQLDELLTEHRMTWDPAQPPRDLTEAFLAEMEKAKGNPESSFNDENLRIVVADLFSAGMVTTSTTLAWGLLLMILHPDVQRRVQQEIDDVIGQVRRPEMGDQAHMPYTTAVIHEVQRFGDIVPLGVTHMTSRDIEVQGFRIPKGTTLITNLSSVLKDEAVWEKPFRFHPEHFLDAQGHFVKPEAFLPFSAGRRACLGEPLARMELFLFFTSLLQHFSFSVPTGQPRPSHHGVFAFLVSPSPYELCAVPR

Consider `C[C@]12CCC(=O)C[C@@H]1CC[C@@H]1[C@@H]2CC[C@@]2(C)[C@H]1CC[C@]2(C)O`, for which the max response in assay [1] is -5.63% (inactive); in the assay on KB-3-1, -6.75% (inactive). Further, the Potency entry in the assay with astro is “inactive”.

In the case of `CC(=O)[C@@]1(O)CC[C@H]2[C@@H]3CCC4=CC(=O)CC[C@]4(C)C3(F)[C@@H](O)C[C@@]21C` (some centres undefined), the max response in assay [1] was 7.59% (inactive); in the assay with KB-3-1, -10.8% (inactive). The Potency entry (in [2]; in assay [4]; in [6]; in assay [8]; in [9]; in the assay with astro) was “inactive” each time. In addition, the result in [3] and in [5] was inactive. Besides, the activity change, negative = inhibition in assay [7] is -3.62%.

On to `C[C@H]1[C@H]2Cc3ccc(O)cc3[C@]1(C)CCN2CCc1ccccc1`, for which the Potency entry (in the assay with Furin (Homo sapiens); in assay [11]; in assay [12]) was “inactive” each time. Besides, in [10], the outcome was inactive. Further, the Potency in assay [13] is 47.5 µM (active). The max response in the assay with KB-3-1 is -3.9% (inactive).

With `CCCCNC(C)(C)[P+](=O)O`, the max response in assay [1] is -17.6% (inactive); with KB-3-1, 5.36% (inactive). For the same compound, the Potency result (in assay [14]; in [16]; in the assay on astro) was “inactive” in each case. The compound was called inactive in assay [15].

In the case of `CCCSc1cc(OC)c(CCN)cc1OC`, the Potency entry in assay [17] was “inactive”. Moreover, the values for the Potency (in assay [2]; in the assay on KB-3-1; in the assay with astro) were 20 µM (active), 17.8 µM (active) and 31.6 µM (active), respectively.

Turning to `COc1cc(C[C@H](C)N)c(OC)cc1Br`, the Potency result (in [17]; in [2]; in the assay on astro) was “inactive” each time. The max response in [1] was -8.52% (inactive); in the assay with KB-3-1, -6.95% (inactive).

As for `Cc1nnc2n1-c1sc(Br)cc1C(c1ccccc1Cl)=NC2`, the Potency result in assay [17], in [4], in assay [6], in [8] and in [9] was “inactive” each time. The max response in assay [1] was 6.14% (inactive); in the assay with KB-3-1, -25.2% (inactive). The call in [3] and in [5] was inactive.
